In the library only some 1.4% were active in any assay of this set; here they are far more common.
Furin inh: human furin inhibitors, primary screen, biochemical, fluorescence intensity; actives 0.061% (n = 220,000); purified furin, fluorogenic substrate cleavage; P09958; inhibition, % at 20 µM or 30 µM; AID 463115, 2010; in the data active = inhibition above about 25%
PGE2 EP2 inh: human EP2 receptor antagonists, primary screen, TR-FRET cAMP, C6 glioma cells. Prostaglandin E2 receptor EP2 subtype (Homo sapiens), P43116. C6 glioma cells expressing human EP2; cells stimulated with saturating PGE2. inhibition, % at 25 µM. actives 0.52% (n = 260,000). AID 1422, 2008;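 active = percent inhibition above 40 after rounding to a whole number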;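 note: rat C6 glioma host cells with rolipram phosphodiesterase inhibitor present; the protocol text gives 20 µM as final concentration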
Target sequence (P43116 whole entry, looked up): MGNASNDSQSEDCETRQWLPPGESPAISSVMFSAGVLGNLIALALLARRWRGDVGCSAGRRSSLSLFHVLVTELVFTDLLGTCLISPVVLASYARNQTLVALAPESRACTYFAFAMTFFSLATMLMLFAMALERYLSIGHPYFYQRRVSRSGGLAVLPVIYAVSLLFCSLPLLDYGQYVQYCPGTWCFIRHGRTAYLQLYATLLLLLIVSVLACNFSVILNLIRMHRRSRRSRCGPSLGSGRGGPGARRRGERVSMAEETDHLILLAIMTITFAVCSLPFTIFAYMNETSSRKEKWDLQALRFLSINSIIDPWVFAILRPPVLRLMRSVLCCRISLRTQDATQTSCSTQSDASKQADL
Pf gamet viab: late stage P. falciparum gametocyte viability inhibitors, primary screen, ATP luminescence, HTS. AID 743093, 2013. P. falciparum stage V gametocytes, 24 h. inhibition, % at 10.9 µM. actives 0.065% (n = 150,000);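 active = inhibition above the mean plus 3 SD of compounds within the control limits, set per campaign, cut at about 38% in these data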
HSV replic up: enhancers of HSV replication in host cells, fold increase, host cell viability; HSV replication augmentation in cells; actives 0.005% (n = 220,000); maximum fold increase; in the data active = maximum fold increase above about 1.5; inconclusive = no clear call, values can overlap the other calls; tested in PC3 cells
EP2 mod: EP2 receptor modulators, cAMP readout, primary screen, cell-based, HTRF cAMP, PGE2 stimulation | Prostaglandin E2 receptor EP2 subtype (Homo sapiens), P43116 | EP2-expressing cells, cAMP HTRF FRET, PGE2 co-stimulation | AID 940, 2007 | actives 0.83% (n = 260,000) | induction, % at 25 µM;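 active = compounds whose cAMP rise, as percent of the full-agonist control response, exceeds 60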;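 note: rat C6 glioma line stably carrying human EP2 under a CMV promoter; the protocol text gives 20 µM as final concentration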
A number is an active result; – = inactive; ? = inconclusive; · = not tested or not shown; ! = a repeat was not active.

SMILES	Furin inh	PGE2 EP2 inh	Pf gamet viab	HSV replic up	EP2 mod
COc1cc(NS(=O)(=O)c2ccc(NC(=S)NC(=O)CC(C)C)cc2)nc(OC)n1	–	–	·	–	–
COC(=O)c1[nH]c2ccc(C)cc2c1NS(=O)(=O)c1ccc(F)c(C)c1	–	·	–	·	63
O=S1(=O)CC2NC(=S)N(c3cccc(Br)c3)C2C1 (centres undefined)	–	–	–	–	70
COc1cc(NS(=O)(=O)c2ccc(NC(=S)NC(=O)c3sc4ccccc4c3Cl)cc2)ncn1	–	52	·	–	–
Cc1nc([N+](=O)[O-])c(SCC(N)=O)n1Cc1ccccc1	–	–	–	–	–
C[C@H](NC(=O)c1ccc(Cl)c(Cl)c1)c1ccc(-c2ccccc2)cc1	·	55	·	·	–
Cc1nnc(Sc2cc(NCCO)c([N+](=O)[O-])c3nonc23)s1	–	50	·	–	–
O=C(O)c1c(C(=O)N2N=C3/C(=C/c4ccccc4)CCCC3C2c2ccccc2)cccc1[N+](=O)[O-] (centres undefined)	–	–	–	–	–
O=C1C=CC(=O)C(C2=C3C(=O)N(CCc4ccccc4)CC(=O)N3CCC2)=C1	–	90	–	–	–
O=S(=O)(O)c1ccc2c(N=Nc3cccc4ccccc34)c(O)c(S(=O)(=O)O)cc2c1	·	57	·	·	–
N=C(N)SCc1ccc(Cl)cc1Cl (tested in a mixture with another compound)	·	53	·	·	–
Cc1ccc(C2=C(Cl)C(=O)C(c3ccc(C)cc3)=C(Cl)C2=O)cc1	·	46	·	·	–
Clc1ccc(N=c2ssnc2Cl)cc1	–	110	·	–	–
S=C(Nc1ccc(Oc2ccccc2)cc1)N1CCN(c2ccccn2)CC1	–	–	·	–	–
CCCn1c(C)nc2c(c1=O)c1nc3ccccc3nc1n2CCc1ccccc1	–	·	·	·	·
CC(C)n1c2ccccc2c2cc([N+](=O)[O-])ccc21	–	–	–	–	65
N#Cc1c(N)n(-c2cccc(O)c2)c2nc3ccccc3nc12	–	–	–	–	–
O=C(O)C1CC(=O)N(c2ccc3c(c2)OCCO3)C1 (centres undefined)	–	–	·	–	–
COc1ccccc1-c1oc2ccccc2c1-c1ccc2c(c1)OCO2	·	·	–	·	·
Cc1cc(NS(=O)(=O)c2ccc(NC(=S)NC(=O)c3ccc(F)cc3)cc2)no1	–	46!	–	–	–
Cc1cc(N2CCCCC2)nc(NCc2ccccc2)n1	–	–	·	–	–
O=C(Nc1c(C(=O)C2CC2)oc2ccccc12)c1ccc(Cl)cc1	–	–	–	–	64
Nc1cc(-c2ccccc2)nn1Cc1ccccc1	–	–	–	–	–
CCOc1ccc2[nH]c(=O)c(CN(Cc3cccnc3)C(=O)c3ccccc3Cl)cc2c1	·	72	·	·	–
COc1nccnc1NS(=O)(=O)c1ccc(NC(=S)NC(=O)/C=C/c2ccc(C)cc2)cc1	·	72	·	·	–
SMILES	Furin inh	PGE2 EP2 inh	Pf gamet viab	HSV replic up	EP2 mod
CC1=CC(=O)C=C(C)C1=NOS(=O)(=O)c1ccccc1	–	56	·	–	–
CC(C)=CCNc1ncnc2c1c(C#N)cn2[C@H]1O[C@H](CO)[C@@H](O)[C@@H]1O	·	–	·	·	–
COc1ccc(Cl)cc1NC(=O)COC(=O)CCCN1C(=O)c2ccccc2C1=O	–	–	–	–	–
CCCCN(C)Cc1c(C)[nH]c2ccc(C)cc2c1=O	–	–	–	–	–
O=[N+]([O-])c1ccccc1N=Nc1c(O)[nH]c2ccc(S(=O)(=O)O)cc12	·	–	·	·	–
COc1ccc2cc(C#N)c(SCC(=O)NC3CCCCC3C)nc2c1 (centres undefined)	·	–	·	·	77
Cc1cc2c(cc1C)C(c1ccsc1)CC(=O)N2 (centres undefined)	–	–	–	–	–
Cc1nnc(Sc2cc(NCCCO)c([N+](=O)[O-])c3nonc23)s1	–	–	–	–	–
NS(=O)(=O)c1ccc(N=Nc2c(O)c(C(=O)O)cc3ccccc23)cc1	–	50!	·	–	–
Cc1nnc(NC(=O)c2ccc(S(=O)(=O)N3CCc4ccccc4C3)cc2)o1	–	–	49	–	–
COc1ccc(N=c2ssnc2Cl)cc1	–	76	·	–	–
CCOc1cc(C)nc(NCc2ccccc2)n1	–	–	·	–	63
CCn1c(SCC(=O)Nc2cc(F)ccc2C)nnc1-c1ccccc1O	32	–	–	–	–
CCn1c(SCC(=O)Nc2ccccc2C)nnc1-c1ccccc1O	–	–	·	–	–
Nc1ccccc1Sc1ccccc1[N+](=O)[O-]	–	–	–	–	61
O=C(OCc1nc2ccccc2s1)c1cccc(S(=O)(=O)N2CCOCC2)c1	–	–	·	–	–
Cc1ccc2nc(N=C(N)N)nc(C)c2c1	–	–	·	–	–
Cc1cc(C(=O)NCc2cccnc2)no1	–	–	–	–	–
COc1ccccc1N1CCN(C(=O)C(F)F)CC1	–	–	·	–	–
Nc1cc(S(N)(=O)=O)ccc1SSc1ccc(S(N)(=O)=O)cc1N	·	60	·	·	–
Cc1nc(C/C(=N\Nc2ccccc2)c2ccc(O)cc2O)cs1	–	–	·	–	64
N#C/C(=N\Nc1ccc(F)cc1)C(=O)C1CC1	–	–	–	–	–
O=C(O)CCc1ccc(-c2ccc(Br)cc2)n1Cc1ccco1	–	–	·	–	–
O=C(O)c1ccc(/C=N/NC(=O)c2cc(-c3cccs3)nc3ccccc23)cc1	–	–	–	–	–
N#Cc1nc(-c2ccc(OCc3ccccc3Cl)cc2)oc1NCCCn1ccnc1	–	·	·	·	–
SMILES	Furin inh	PGE2 EP2 inh	Pf gamet viab	HSV replic up	EP2 mod
N#Cc1ccc(N=c2ssnc2Cl)cc1	–	147	·	–	–
Cc1ccc(S(=O)(=O)Nc2cc(=O)[nH]c(SCC(=O)Nc3ccccc3Cl)n2)cc1	–	–	–	–	–
Cc1cc(C)cc(NC(=O)Nc2ccc3c(c2)N(C)C(=O)CS3)c1	–	43	·	–	–
Cn1c(=NC(=O)C2CCN(S(=O)(=O)c3cccs3)CC2)sc2ccccc21	–	–	·	–	–
O=C1CC(=O)N(CCc2ccccc2)C(=O)N1CCc1ccccc1	–	–	–	–	–
Cc1ccc2[nH]c(CCN(C)C)c(CSCc3c(CCN(C)C)[nH]c4ccc(C)cc34)c2c1	·	127	·	·	–
C=CCNC(=S)N/N=C/c1ccc(-c2ccc(Br)cc2)o1	–	–	–	–	–
Cn1c(=O)c2c(nc(N/N=C/c3ccccc3C(=O)O)n2C)n(C)c1=O	·	44	·	·	–
O=C(NNC(=O)c1ccccc1[N+](=O)[O-])Nc1ccc(Cl)cc1	–	–	–	–	–
O=C(CC(C(=O)O)P(=O)(c1ccccc1)c1ccccc1)c1ccc(Br)cc1 (centres undefined)	–	–	–	–	–
O=C(O)CSc1nc2ccccc2c2c1CCCC2	·	–	·	·	88
O=C(Nc1ccc(S(=O)(=O)Nc2ncccn2)cc1)c1ccc2ncsc2c1	–	–	–	–	–
Cc1ccc(CN(CCCn2ccnc2)Cc2cn[nH]c2-c2ccccc2)o1	·	–	·	·	–

Screens as filed in PubChem BioAssay.
